# Experimental data: PubChem BioAssay (NCATS)
# A number with no mark means an inactive call. How the calls were made is not given here.
# Test system: HIV-1 nucleocapsid protein NCp7 (binding to TG oligonucleotide)
# Experiment: HIV Nucleocapsid (AID 346);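 further: potency is for inhibitors that block NC binding and lower polarization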
# Details: HIV-1 NC / fluorescein-TGTGTGTG probe, fluorescence polarization
# Summary of the method: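 Reagents dispensed (10 nM TG4xF, 100 nM HIV-1 NC), plates spun, compounds pin-transferred, then incubated 1 hr at room temperature before FP imaging. Buffer: Hepes pH 7.5, 250mM NaCl, 1uM ZnCl2, 100 uM TCEP, 5 mM 2-mercaptoethanol.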
# Potency means the concentration at half of the fitted maximal effect.
row,SMILES,Potency [µM]
1,CC(=O)N1CCC2(CCN(Cc3cc(C(F)(F)F)cc(C(F)(F)F)c3)CC2)CC1,> 20
2,CN(C)C(=O)c1ccc(-c2ccc3ncnc(N(C)C)c3c2)cc1,> 20
3,c1ccc(CNc2nc(-c3ccoc3)nc3ccccc23)cc1,> 20
4,COCCn1c(=O)c(-c2ccccc2)nc2cnc(Nc3cccc(OC)c3)nc21,> 20
5,COc1ccccc1-c1ccc2ncnc(N3CCN(C)CC3)c2c1,> 20
6,COc1ccc(-c2nc3cnc(N(C)C)nc3n(Cc3ccc(F)cc3)c2=O)cc1,> 20
7,c1cncc(-c2nc(-n3ccnc3)c3ccccc3n2)c1,> 20
8,O=c1cnc2cnc(Oc3cccc(Cl)c3)nc2n1C1CC1,> 20
9,COc1ccc(C(=O)N2CCC3(CCCN(Cc4ccccc4)C3)CC2)cc1,> 20
10,O=C(c1ccco1)N1CCC[C@@]2(CCN(c3ccccc3)C2)C1,> 20
11,O=C(c1cnccn1)N1CCC2(CC1)CCN(c1ccccn1)CC2,> 20
12,COc1ccc(-n2c(=O)cnc3cnc(N(C)C)nc32)cc1,> 20
13,CS(=O)(=O)Nc1cccc(-c2ccc3ncnc(N4CCNCC4)c3c2)c1,> 20
14,CN1CCC2(CC1)CCN(C(=O)c1cc(C(F)(F)F)cc(C(F)(F)F)c1)CC2,> 20
15,c1ncc(-c2ccc3c(c2)OCO3)c(NCCc2cnc[nH]2)n1,> 20
16,COc1cccc(Nc2ncc3nc(-c4cc(F)cc(F)c4)c(=O)n(C4CC4)c3n2)c1,> 4
17,COc1ccccc1CCn1c(=O)c(-c2cccc(Cl)c2)nc2cncnc21,> 20
18,CN1CCN(c2cc(-c3ccoc3)ncn2)CC1,> 20
19,O=C(c1csnn1)N1CCC[C@@]2(CCN(c3ccncc3)C2)C1,> 20
20,COc1ccc(NC(=O)N2CCC3(CC2)CCN(C(=O)c2csnn2)CC3)cc1,> 20

row,SMILES,Potency [µM]
1,COc1ccc(-c2nc3cnc(Nc4cccc(OC)c4)nc3n(C)c2=O)cc1,> 20
2,COc1ccc2[nH]cc(CCNc3cc(-c4c(C)noc4C)ncn3)c2c1,> 20
3,Cc1noc(C)c1-c1nc(NCc2ccccc2)c2ccccc2n1,> 20
4,CC(=O)N1CCC2(CC1)CN(Cc1ccccc1)C2,> 20
5,N#Cc1ccc(CN2CCCC3(CCN(C(=O)c4cc(C(F)(F)F)cc(C(F)(F)F)c4)CC3)C2)cc1,> 20
6,COCCn1c(=O)c(-c2ccc(Cl)cc2)nc2cnc(N(C)C)nc21,> 20
7,CN(C)C(=O)c1ccc(-c2nccc(NCc3ccccc3)n2)cc1,> 20
8,COc1ccc(Oc2ncc3nc(C)c(=O)n(-c4ccc(OC)cc4)c3n2)cc1,> 20
9,COc1ccc(-n2c(=O)c(-c3ccc(F)c(F)c3)nc3cncnc32)cc1,> 4
10,Cn1cccc1C(=O)N1CCC2(CC1)CCN(C(c1ccccc1)c1ccccc1)CC2,> 20
11,Cc1cnc(CNc2ncncc2-c2cccc(NS(C)(=O)=O)c2)cn1,> 20
12,CC(C)NC(=O)N1CCC2(CC1)CCN(C(=O)c1cc(C(F)(F)F)cc(C(F)(F)F)c1)CC2,> 20
13,COc1ccc(-c2nc3cnc(OCc4ccccc4)nc3n(CCC#N)c2=O)cc1,> 20
14,CNc1ncnc2ccc(-c3cccc(OC)c3)cc12,> 20
15,COc1cccc(-c2cncnc2NCc2ccccc2)c1,> 20
16,CC(=O)NCCNc1nc(-c2ccccc2Cl)nc2ccccc12,> 20
17,Fc1ccc(Nc2ncncc2-c2ccccc2C(F)(F)F)cc1,> 20
18,CN(Cc1ccco1)c1ncnc2ccc(-c3cccnc3)cc12,> 20
19,COc1ccccc1CNc1ncncc1-c1cccc(C#N)c1,> 20
20,Cc1noc(C)c1-c1cncnc1Nc1ccccc1,> 20
